Assay outcomes: PubChem BioAssay, National Center for Advancing Translational Sciences (NCATS)
BAZ2B block – qHTS Assay for Inhibitors of BAZ2B; AID 504333, 2011; AlphaScreen BAZ2B-H3K14Ac peptide displacement; Bromodomain adjacent to zinc finger domain protein 2B (Homo sapiens), Q9UIF8; Potency, µM (series often up to 114 µM), for the others: top-dose activity change, negative = inhibition, most hits filed as inhibitors; actives 4.4% (n = 360,000); also: % is scaled to controls: 0 for no effect and ±100 for the full control effect; nearly all actives have a fitted effect of over 60% in size
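BAZ2B (50 nM) with biotin-H3(5-23)K14Ac peptide (50 nM) in PBS pH 7.4, 0.01% Tween-20, preformed 30 min, then compound 30 min at room temperature; top concentration 110uM. AlphaScreen streptavidin donor/nickel chelate acceptor beads (10 ug/mL final), 20 min dark, signal read.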
HP1b binding inh – HTS for Inhibitors of HP1-beta Chromodomain Interactions with Methylated Histone Tails | AID 540317, 2011 | Potency, µM (titrated, usually from 114 µM), without a hit: top-dose activity change, negative = inhibition, usual class: inhibitors | Chromobox protein homolog 1 (Homo sapiens), P83916 | AlphaScreen HP1-beta / biotin-H3K9me3 peptide binding | actives 0.56% (n = 390,000); also: nearly all actives have a fitted effect of over 70% in size
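Compound inhibition of the preformed complex between 50 nM HP1-beta and 50 nM biotinylated H3K9me3 peptide was read by AlphaScreen. Buffer was PBS pH 7.4 with 0.01% Tween-20. Incubations ran 30 min at room temperature, with 10 ug/mL donor/acceptor beads.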
GLS inhibitor – qHTS for Inhibitors of Glutaminase (GLS); Glutaminase kidney isoform, mitochondrial (Homo sapiens), O94925; actives 0.21% (n = 410,000); GLS enzymatic activity, qHTS titration; AID 624170, 2012; Potency, µM (top dose mostly 45.5 µM), for the others: at the top dose activity change, negative = inhibition, most hits filed as inhibitors; also: % is scaled to controls: 0 for no effect and ±100 for the full control effect
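Glutamate formation by hKGA was monitored fluorometrically using coupled glutamate oxidase, HRP and Amplex Red. Substrate was added as 1 mM L-glutamine solution; incubation was 30 min at RT after an initial read.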
G9a block – qHTS Assay for Inhibitors of Histone Lysine Methyltransferase G9a; G9a H3K9 monomethylation, AlphaScreen, 2 h; Potency, µM (highest dose often 102 µM), without a hit: at the top dose activity, negative = inhibition, most hits filed as inhibitors; actives 8.8% (n = 350,000); also: % is scaled to controls: 0 for no effect and ±100 for the full control effect; nearly all actives have a fitted effect of over 75% in size
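Chemiluminescent proximity detection of H3K9 monomethylation, read after 10 min bead incubation in the dark. Reaction: 20 nM G9a, 500 nM biotin-H3K9 peptide, 20 uM SAM cofactor, 2 h, room temperature, following 15 min enzyme-compound preincubation.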
JMJD2A Tudor – qHTS Assay for Inhibitors of JMJD2A-Tudor Domain. AlphaScreen JMJD2A-Tudor / H3K4me3 peptide binding. Potency, µM (series often up to 114 µM), for inactives: at the highest dose activity change, negative = inhibition, hits mostly inhibitors. actives 4.4% (n = 390,000). AID 504339, 2011; also: % is scaled to controls: 0 for no effect and ±100 for the full control effect; nearly all actives have a fitted effect of over 50% in size
The depositor's hits bear a star; u = inconclusive; x = no result shown; [ ] = dose if it differs, or a comment. Compounds with a hit are over-represented: about 10% of the library has one in this group of screens. Calls follow the shape of the dose curve; as a rule, active = well fitted curve in the direction sought with a large enough effect; inconclusive = small, poorly fitted or top-dose-only effect, or another doubt; inactive = no such curve, though single readings can be large; an effect the other way counts as inactive or inconclusive. Potency is read from the fitted curve at half-maximal effect.

SMILES	BAZ2B block	HP1b binding inh	GLS inhibitor	G9a block	JMJD2A Tudor
O=C(CCN1CCN(c2ccccc2)CC1)Nc1ccc(Cl)cc1	30%	27%	1%	36%[59 µM]	-12%
Cc1nn(S(=O)(=O)c2ccc(C(C)(C)C)cc2)c(C)c1S(=O)(=O)N1CCOCC1	-25%	56%	-1%	u	u
O=C1CSC(=S)N1N=Cc1ccc(Cl)s1	x	u	29%	x	28µM*
COc1ccc(NC(=O)NC(C)(C(F)(F)F)C(F)(F)F)cc1	-3%[57.1 µM]	-3%	u	-3%	16µM*
O=S(=O)(c1ccc(N2CCOCC2)c(Cl)c1)N1CCOCC1	1%	31%	-5%	3%	-5%
Cc1cc(OC(=O)c2ccc(F)cc2)c([N+](=O)[O-])c(=O)[nH]1	-27%	16%[57 µM]	2%	u	4%
O=C(Nc1ccc(-n2cccn2)cc1)C1CCCCN1Cc1cccc2c1OCO2 (stereo not drawn)	u	6%[57 µM]	3%	-7%[59 µM]	-26%
Cc1nc(SCc2nc3ccc(C(=O)c4ccccc4)cc3[nH]2)c2oc3ccccc3c2n1	x	25%	-3%	x	-32%
O=C(Nc1nc2c(s1)CN(Cc1ccccc1)CC2)C1CCC1	u	14%	-11%	45µM*	-23%
C(=N\N=C\c1ccccn1)/c1ccccn1	50µM*	59%	-9%	2%	u
Cc1nc(C)c(-c2csc(Nc3cccnc3)n2)s1	u	8%	4%	0%[12.7 µM]	u
CCc1cc(C(=O)NNC(=S)Nc2cccc(C)c2)cs1	-2%	5%	1%	10µM*	-16%
CCc1nn(CC(=O)NC(C)CCc2ccccc2)c(=O)c2cc3occc3n12 (stereo not drawn)	-17%	-2%	6%	29%	45µM*
CC(=O)c1ccc(N2CCN(C(=S)Nc3ccc(Oc4ccccc4)cc3)CC2)cc1	x	8%	12%	16%	-19%
Cc1ccc(S(=O)(=O)c2cc(O)ccc2O)cc1C	-9%	-35%	58%	50µM*	-21%
O=C(O)c1nccnc1C(=O)Nc1ccc(S(=O)(=O)N2CCOCC2)cc1	-16%	2%	1%	45µM*	u
NC(=O)c1ccc(/C=N/O)nc1	32µM*	21%	30%	3.5µM*	18µM*
Cc1cc2cc(CCNS(=O)(=O)c3ccc(Br)cc3)c(=O)[nH]c2cc1C	-12%	-6%	2%	-5%[59 µM]	-32%
CC(N)CCCP(=O)(O)O (stereo not drawn)	x	x	x	8%[59 µM]	x
COc1ccc(OCC(O)COc2ccc(OC)cc2)cc1	2%	23%	0%	-8%[59 µM]	-1%
CCOC(=O)N1CCC(c2[nH][nH]c(=O)c2C)CC1	1%	33%	-4%	40µM*	-19%
O=C(COC(=O)c1ccc(Cl)c([N+](=O)[O-])c1)Nc1ccccc1OC(F)F	0%	19%	0%	1.6µM*	2%
Cc1c(C#N)c(N)nc(Cl)c1C#N	-2%	21%	-4%	-40%	-1%
NC(=O)CNc1n[nH]c(=S)[nH]c1=O	-5%	-4%	9%	x	20µM*
CC(=O)c1cccc(NC(=S)NC(=O)c2cccc(Cl)c2)c1	-4%	-7%	14%	5%	-24%
SMILES	BAZ2B block	HP1b binding inh	GLS inhibitor	G9a block	JMJD2A Tudor
Clc1cccc(CN2CCSCC2)c1	u	u	1%	-30%[0.501 µM]	22µM*
CC(=O)Nc1nc(C)c(-c2csc(Nc3cccc([N+](=O)[O-])c3)n2)s1	-2%	35%	2%	20%[59 µM]	-8%
Nc1ccc2nc(C3CCCCC3)[nH]c2c1	56µM*	13%	u	u	-17%
CC(C)(C)n1nnnc1C(c1ccncc1)N1CCN(c2ccc(O)cc2)CC1 (stereo not drawn)	-10%	u	u	u	45µM*
Cc1c(Cl)cccc1NC(=O)CSc1ccc(-c2ccccn2)nn1	5%	70%	4%	-6%[59 µM]	u
Cc1ccc2nc(C)cc(C(=O)N3CCCC(CO)(Cc4ccccc4C)C3)c2c1 (stereo not drawn)	-8%	15%	-1%	u	-23%
O=c1cc(-c2ccc(O)cc2)oc2c(O)c(O)c(O)c(O)c12	45µM*	u	11µM*	20µM*	40µM*
CC(=O)N1CCN(C2=NC(=O)/C(=C/c3ccc(OS(=O)(=O)c4ccccc4)cc3)S2)CC1	-30%	-5%	5%	-14%	u
CC(C)OCc1cc(CN2CCN(c3cccc(C(F)(F)F)c3)CC2)c(O)c2ncccc12	25µM*	45%	6%	2%[59 µM]	u
CN1C(=O)c2oc3ccccc3c(=O)c2C1c1ccccn1 (stereo not drawn)	u	38%	5%	28µM*	32µM*
O=C(NCCCc1cnc[nH]1)NCCCN(Cc1ccc(Cl)c(Cl)c1)c1ccc(Br)cn1	x	x	x	x	50µM*
Cc1c(-n2c(-c3ccccc3Cl)n[nH]c2=S)c(=O)n(-c2ccccc2)n1C	u	50%	-3%	45µM*	u
CCCCc1c(O)nc(SCC(=O)Nc2ccc(C)cc2)n(-c2ccc(OC)cc2)c1=O	-3%	60%	1%	0%	-11%
O=C(Nc1cccc(Cl)c1)c1cc(N=Nc2ccc([N+](=O)[O-])cc2Cl)ccc1O	2.8µM*	u	-2%	2.8µM*	4.5µM*
COc1cccc(CNc2ccc(S(N)(=O)=O)cc2)c1OCc1ccccc1F	-36%	-2%	-1%	19%[59 µM]	-28%
COc1ccc(-c2cc(C(=O)Nc3cccc(O)c3)on2)cc1OC	u	-9%	3%	14µM*	u
O=C1c2ccccc2NC(c2cccs2)N1O (stereo not drawn)	-3%	46%	14%	32µM*	u
Cc1ccc(S(=O)(=O)c2nc(S(C)(=O)=O)sc2N2CCC(C)CC2)cc1	-16%	9%	6%	35µM*	-36%
Cc1occc1C(=O)Nc1c(Cl)cccc1Cl	-26%	33%	-2%	u	-10%
CN(C)[C@@H]1CCC[C@@H]1OC(=O)C(c1ccccc1)c1ccccc1	35µM*	u	6%	13µM*	1.1µM*
Cc1cc(Br)ccc1OCCN1CCCC1	u	u	8%	x	25µM*
CC(=O)c1c(C)n(-c2ccc(Cl)cc2)c2ccc(O)cc12	2%	-1%	10%	u	-8%
